# Test results reported in PubChem BioAssay.
# Values joined by “and” are separate entries in the source; they are usually repeats but may differ in a detail not shown here. Equal entries are not always repeated. Peptide text beside a SMILES is read from it. * marks the point of attachment. CH2Cl = ClC*
# Test: viability loss with induced miR-34 in A549 – imaging, A549 dox-inducible miR-34, nuclei and caspase counts, primary screen (AID 1347080); further: test concentration not given here
# Conditions: A549 miR-34 inducible, Hoechst nuclei count, 48 h; measured here: total cells with miR-34 induction; stronger effect = lower value
row,SMILES,cell count
1,N[C@H]1C[C@@H]1c1ccccc1,9050
2,O=C(NCCN1CCC2(CC1)C(=O)NCN2c1ccccc1)c1ccc2ccccc2c1,5740
3,CCCCC/C=C\C/C=C\C/C=C\C/C=C\CCCC(=O)Nc1ccc2c(C)cc(=O)oc2c1,5170
4,C=C1[C@@H](C)[C@H]2[C@H](Cc3ccccc3)NC(=O)[C@]23OC(=O)/C=C/[C@H](O)CCC[C@@H](C)C/C=C/[C@H]3[C@@H]1O,1220
5,CCNC(=O)[C@H]1O[C@@H](n2cnc3c(N)ncnc32)[C@@H](O)C1O (stereo not given in full),6150
6,CCCCC/C=C\C/C=C\C/C=C\C/C=C\CCCC(=O)NCCc1c[nH]c2ccc(O)cc12,5660
7,CCCC[C@@H](C)C(OC(=O)C[C@@H](CC(=O)O)C(=O)O)C(C[C@@H](C)C[C@H](O)CCCC[C@@H](O)C[C@H](O)[C@H](C)N)OC(=O)C[C@@H](CC(=O)O)C(=O)O (stereo not given in full),5390
8,CCCCC/C=C\C/C=C\C/C=C\C/C=C\CCCC(=O)NOCCO,5500
9,O=C(CCC/C=C\C[C@@H]1[C@@H](/C=C/[C@@H](O)COc2cccc(C(F)(F)F)c2)[C@H](O)C[C@@H]1O)NC(CO)CO,5260
10,CC1OC(=O)C(C(C)C)NC(=O)C(C(C)C)OC(=O)C(C(C)C)NC(=O)C(C)OC(=O)C(C(C)C)NC(=O)C(C(C)C)OC(=O)C(C(C)C)NC(=O)C(C)OC(=O)C(C(C)C)NC(=O)C(C(C)C)OC(=O)C(C(C)C)NC1=O (stereo not given),1020
11,CN=C(NS(=O)(=O)c1ccc(Cl)cc1)N1C[C@@H](c2ccccc2)C(c2ccc(Cl)cc2)=N1,3940
12,CCCCC/C=C\C/C=C\C/C=C\C/C=C\CCCC(=O)Nc1ccc(O)cc1C,6030
13,CCCC(=O)N[C@H]1CCOC1=O,6040
14,Clc1ccc(C2CC3CCC2N3)cn1 (stereo not given),6010
15,COC(=O)[C@@]1(O)CC2OC1(C)n1c3ccccc3c3c4c(c5c6ccccc6n2c5c31)C(=O)NC4 (stereo not given in full),2180
16,C=C(C)[C@@H]1CCC(C)=C[C@H]1c1c(OC)cc(CCCCC)cc1OC,5760
17,COC(C/C=C/C=C/CC/C=C\CC(C)/C=C\C(=C/C(=O)O)CC(=O)O)/C(C)=C\C=C(/C)C(=O)O (stereo not given),5720
18,CCCCC/C=C\C/C=C\C/C=C\C/C=C\CCCC(=O)NCC(O)CC(=O)O (stereo not given),5440

row,SMILES,cell count
1,C=C1[C@@H](C)[C@H]2[C@H](Cc3ccccc3)NC(=O)C23[C@H](OC(C)=O)/C=C/[C@](C)(O)C(=O)[C@@H](C)C/C=C/[C@H]3[C@@H]1O (stereo not given in full),990
2,CCCCC/C=C\C/C=C\C/C=C\C/C=C\CCCC(=O)NC[C@@H](C)O,5790
3,COC[C@H]1OC(=O)c2coc3c2[C@@]1(C)C1=C(C3=O)[C@@H]2CCC(=O)[C@@]2(C)C[C@H]1OC(C)=O,1550
4,Cn1c2cccc(=O)c-2nc2ccccc21,3390
5,C[C@H](N)C(=O)N[C@@H](C)C(=O)N[C@@H](Cc1ccccc1)C(=O)CCl (H-Ala-Ala-Phe-CH2Cl),2970
6,CO/C1=C\C(C)=C\[C@@H](C)[C@@H](O)[C@@H](C)C/C(C)=C/C=C/[C@H](OC)[C@@H]([C@@H](C)[C@@H](O)[C@H](C)[C@@]2(O)C[C@@H](O)[C@H](C)[C@@H](C(C)C)O2)OC1=O,2990
7,CCCCC/C=C\C/C=C\C/C=C\C/C=C\CCCC(=O)NC(CO)CO,5640
8,CCCCC/C=C\C/C=C\C/C=C\C/C=C\CCCC(=O)NCc1ccc(O)c(OC)c1,2750 and 5480
9,CCCCC/C=C\C/C=C\C/C=C\C/C=C\CCC(C)C(=O)NCCF (stereo not given),5220
10,C=C(C)[C@H]1O[C@H]2CC[C@@]3(C)[C@@](O)(CC[C@H]4[C@@H]5OC(C)(C)[C@H]6C[C@@H]7C(=C)Cc8c(Cl)cc9[nH]c(c5c9c8[C@@]76O)[C@@]43C)[C@]23O[C@@H]3[C@H]1O,1060
11,CC(C)CC(NP(=O)(O)OC1OC(C)C(O)C(O)C1O)C(=O)NC(Cc1c[nH]c2ccccc12)C(=O)O (stereo not given),9030
12,CCCCCCCC/C=C\CCCCCCCC(=O)Nc1ccccc1,6190
13,CCCCC/C=C\C/C=C\C/C=C\C/C=C\CCCC(=O)N[C@@H](C)CO,6190
14,C[C@]12CCC3c4ccc(OC(=O)N(CCCl)CCCl)cc4CCC3C1CC[C@@H]2O (stereo not given in full),2030
15,CCCCC/C=C\C/C=C\C/C=C\C/C=C\CCCC(=O)N[C@H](C)COP(=O)(O)O,5610
16,CCCCC/C=C\C/C=C\C/C=C\C/C=C\CCCC(=O)Nc1ccc([N+](=O)[O-])cc1,5860
17,N#CC(C#N)=NNc1ccc(OC(F)(F)F)cc1,1180
